Source: PubChem
TDP1 cell noCPT – qHTS for Inhibitors of human tyrosyl-DNA phosphodiesterase 1 (TDP1): qHTS in cells in absence of CPT; DT40 Tdp1-/- hTDP1 cells, no CPT, ATP luminescence, 48 h; Potency, µM (titrated, usually from 46.2 µM), for inactives: top-dose activity change, negative = growth inhibition, most hits filed as inhibitors; hit rate 15% among 420,000; also: nearly all actives have a fitted effect of over 55% in size
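Cells were dispensed at 400 per well, compounds added by pin tool, plates incubated ≥48 hr at 37 °C, then CellTiter-Glo added for 30 min at room temperature before luminescence reading. Line: DT40 Tdp1-/- complemented with hTDP1; camptothecin omitted.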
HT1080 IDH1KD tx – HT-1080 IDH1 knockdown cell toxicity (counter line). HT-1080 IDH1 knockdown viability, ATP luminescence, 48 h. Potency, µM (doses to about 46.1 µM), for the others: top-dose activity, negative = toxicity, most hits filed as cytotoxic. hit rate 2% among 360,000. AID 686971;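 also: 0% = DMSO wells and -100% = cell-free medium wells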
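HT-1080-IDH1KD cells (IDH1 knocked down), 750/well in RPMI with 5% FBS, treated with compound 48 h at 37 degrees C. Viability by CellTiter-Glo luminescence, normalised to DMSO and no-cell wells; concentration-response curves classed.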
KB-V1 MDR tox – kills drug-selected multidrug resistant KB-V1 cells; KB-V1 MDR cells viability, CellTiter-Glo, 72 h; Potency, µM (titrated, usually from 46.1 µM), hits mostly cytotoxic; hit rate 3.4% among 400,000; AID 1347076; also: nearly all actives have a fitted effect of over 60% in size
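Cytotoxicity toward P-gp-expressing KB-V1 cells was determined as loss of CellTiter-Glo luminescence after 72 h at 37 degrees C. Compounds were tested in quantitative HTS format across a concentration range, with curves fitted to normalized data.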
DT40 TDP1 CPT – DT40-hTDP1 cell growth loss with CPT; Potency, µM (doses to about 46.2 µM), for inactives: at the highest dose activity change, negative = growth inhibition, most hits filed as inhibitors; chicken DT40 Tdp1-/-;hTDP1 cells + 20 nM CPT, ATP luminescence, 48 h; hit rate 12% among 420,000; also: nearly all actives have a fitted effect of over 55% in size
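Chicken DT40 Tdp1-/- cells complemented with human TDP1, 400 cells/well, exposed to compounds plus 20 nM camptothecin for at least 48 h at 37 C; viability read as ATP content by CellTiter-Glo luminescence.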
KB-3-1 tox – KB-3-1 parental cell cytotoxicity; KB-3-1 viability, CellTiter-Glo ATP luminescence, 72 h; Potency, µM (series often up to 46.1 µM), hits mostly cytotoxic; hit rate 1.4% among 400,000; AID 1347075; also: nearly all actives have a fitted effect of over 60% in size
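Cells are dispensed, compounds pinned in, plates held at 37 °C for 72 h, then CellTiter-Glo is added and luminescence read after 10 minutes. Cell line: parental KB-3-1 in phenol-red-free DMEM, 10% FBS.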
HT1080NT lethal – kills 2HG-producing HT-1080-NT fibrosarcoma cells; HT-1080-NT fibrosarcoma viability, CellTiter-Glo ATP luminescence, 48 h; Potency, µM (titrated, usually from 46.1 µM), for inactives: at the top dose activity, negative = less viability, actives largely listed as cytotoxic; hit rate 1.6% among 360,000; AID 686970;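 also: NT is the 2HG producing partner of a matched IDH1 knockdown line; 0% = DMSO-treated cells and -100% = media-only wells without cells; nearly all actives have a fitted effect of over 55% in size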
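Fibrosarcoma NT cells, 750 per well in 5% FBS RPMI, were exposed to compound for 48 hours. Viability: CellTiter-Glo luminescence.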
Active calls of the source: *; i = inactive; ? = inconclusive; · = no result given; ! = not confirmed by another sample; [ ] = remark or other dose. Most compounds without a hit are left out; they make up all but 19% or so of the library. Calls follow the shape of the dose curve; as a rule, active = well fitted curve in the direction sought with a large enough effect; inconclusive = small, poorly fitted or top-dose-only effect, or another doubt; inactive = no such curve, though single readings can be large; an effect the other way counts as inactive or inconclusive. Unless noted, % is scaled to controls: 0 for no effect and ±100 for the full control effect; potency is read from the fitted curve at half-maximal effect.

SMILES | TDP1 cell noCPT | HT1080 IDH1KD tx | KB-V1 MDR tox | DT40 TDP1 CPT | KB-3-1 tox | HT1080NT lethal
CC(=O)c1ccc(N2CCN(Cc3nc(Cc4ccccc4)no3)CC2)cc1 | 16.4µM* | 2.0% | i | ? | i | -17.2%
Cc1ccc(/C(N)=N/OC(=O)c2cc(-c3ccccc3)nc3ccccc23)cc1 | ? | -3.5% | i | -28.2% | i | -4.3%
CCCCCSc1nnc2c(n1)OC(c1ccc(C)s1)N(C(C)=O)c1ccccc1-2 (stereo unspecified) | 8.2µM* | · | · | 18.4µM* | · | ·
CC12CCC(=O)N1C(C(=O)N1CCN(c3ccc([N+](=O)[O-])cc3)CC1)CS2 (stereo unspecified) | 20.6µM* | ? | 18.4µM* | ? | i | 13.8%
Cc1ccc(/C=N/Nc2ccnc3cc(Cl)ccc23)c(C)c1 | 11.6µM* | ? | i | 6.51µM* | ? | ?
CCN(C(=O)NCc1noc2ccccc12)c1cc(C)ccc1C | ? | · | i | ? | i | ·
O=C(CNC(=O)c1cccc(F)c1)N/N=C/c1cc(Br)ccc1OC(=O)/C=C/c1ccco1 | 3.66µM* | ? | i | 7.31µM* | ? | ?
C#CCN(C[C@H]1[C@H](OC(=O)NCc2ccc(OC)c(OC)c2)[C@H](OC(=O)NCc2ccc(OC)c(OC)c2)C[C@@H](C(=O)OC)[C@H]1C(=O)OC)S(=O)(=O)c1ccc(C)cc1 | 13µM* | -12.3% | i | 20.6µM* | i | -7.7%
COc1ccc(CN2CCN(S(=O)(=O)c3ccc(NC(C)=O)cc3)CC2)cc1 | ? | -10.3% | i | ? | ? | -5.2%
Cn1c(O)c(C(C#N)=C2N=c3ccccc3=N2)c2ccccc21 | 11.6µM* | 5.0% | i | 8.2µM* | i | 8.6%
CCCN(CCC)C(=O)CCSCCC(=O)N(CCC)CCC | ? | 8.8% | 18.4µM* | -23.6% | i | 2.7%
Cc1ccsc1C(=O)N1CCCCCC1(C)C(=O)NCC(C)C (stereo unspecified) | -1.6% | 0.6% | i | -13.5% | i | 12.5%
CN(C)Cc1ccccc1-c1ccc2ncnc(N(C)C)c2c1 | -16.1% | · | · | ? | · | ·
CCCC[C@@H]1C[C@H]1[C@@H](NC(=O)c1cccs1)c1ccc(C(F)(F)F)cc1 | 20.6µM* | -2.6% | i | ? | i | 0.0%
COc1ccc(CNC(=O)Cn2c(=O)nc(-c3ccccc3F)c3cc(Cl)ccc32)cc1OC | 0.0% | · | · | -9.2% | · | ·
O=C(NC1CC1)C1CCN(S(=O)(=O)c2cc([N+](=O)[O-])ccc2Cl)CC1 | -2.3% | -4.5% | ? | -27.0% | ? | 0.0%[9.24 µM]
Cc1cccc(N2CCN(C(=O)c3ccc4c(c3)N(Cc3cccc(Cl)c3)C(=O)c3ccccc3S4(=O)=O)CC2)c1C | -5.7% | · | · | -7.1% | · | ·
O=C(NC1CCCCC1)C(c1ccc2ncccc2c1)N(Cc1ccc2c(c1)OCO2)C(=O)c1ccc2c(c1)OCCO2 (stereo unspecified) | 25.9µM* | 0.2% | i | ? | i | -2.1%
NNc1nc2c(-c3ccc(F)cc3)nnn2c2ccccc12 | 11.6µM* | -27.2% | i | 10.3µM* | i | -25.4%
CC(C)c1c(C(=O)N(C)C2CCN(C)CC2)cnn1-c1nccc(-c2ccco2)n1 | -10.2% | · | · | 10.0% | · | ·
CCOc1cc(C(=O)Nc2ccc(-c3nc4cc(Cl)ccc4o3)cc2)cc(OCC)c1OCC | ? | · | i | ? | i | ·
O=C(NNC(=O)c1ccc(NC(=O)c2ccccc2)cc1)c1ccc(F)cc1 | 10.5% | 0.2% | i | 29.8% | i | 6.9%
Cc1ccc(C(=O)CSc2nnc(-c3ccc4[nH]c(C)c(C)c4c3)o2)cc1C | 25.9µM* | 3.1%[9.24 µM] | i | ? | i | 11.2%
Cc1ccc(CNC(=O)c2ccc(NC(=O)c3nsc4ccccc34)cc2)cc1 | -15.0% | · | · | 10.3% | · | ·
CCCCn1nnnc1C1(C)CCC(=O)N1CC1CCCCC1 (stereo unspecified) | -18.7% | 1.5% | i | -17.4% | i | 10.6%
SMILES | TDP1 cell noCPT | HT1080 IDH1KD tx | KB-V1 MDR tox | DT40 TDP1 CPT | KB-3-1 tox | HT1080NT lethal
O=C(CSc1nnc(NC2CC2)s1)c1ccc[nH]1 | 0.2% | 7.4% | i | 5.9% | i | 1.1%
Cc1ccc(/C=N/NC(=O)c2ccc3ccccc3c2)s1 | 0.82µM* | 2.31µM* | ? | 0.82µM* | 5.8µM* | ?
NC(=O)CSc1nnnn1-c1cccc(O)c1 | -13.2% | · | · | -4.2% | · | ·
CCOC(=O)c1c(C)[nH]c(C)c1S(=O)(=O)N1CCCC(C(=O)N2CCN(c3ccc(Cl)cc3)CC2)C1 (stereo unspecified) | ? | · | i | 16.4µM* | i | ·
Cc1ccc(NC(=O)c2cc(-c3cccs3)nc3ccccc23)nc1 | 13µM* | 20.6µM* | ? | 23.1µM* | ? | ?
O=C1C=C(c2cccc(O)c2)C[C@@H](c2ccc(F)cc2)C1 | ? | -6.8% | i | 20.6µM* | i | 1.8%
CCCC(=O)NC1CCCc2c1cnn2-c1ccc(C)c(C)c1 (stereo unspecified) | ? | -0.6% | ? | -14.5% | i | -1.4%
COCCCNS(=O)(=O)c1ccc(SC)cc1 | ? | -1.3% | i | 1.8% | i | -0.3%
CCCCNC(=O)C1C(c2ccc(OC)cc2)=Nc2ccccc2N1C(=O)c1cccnc1 (stereo unspecified) | -29.8% | -8.5% | ? | ? | ? | -5.5%
O=C(NCc1ccc(F)cc1)c1cc(C2CCCCN2C(=O)c2ccc(Cl)cc2)on1 (stereo unspecified) | 14.6µM* | ? | i | ? | i | ?
Cc1ccc(S(=O)(=O)N2CCN(c3ncnc4sccc34)CC2)cc1 | 3.26µM* | -24.8% | ? | 7.31µM* | ? | -27.3%
CCCn1c(-c2cccc(Br)c2)nc2ccccc21 | -25.8% | · | i | -18.4% | i | ·
Cc1ccc(S(=O)(=O)N2CCOC2CNC(=O)C(=O)NCCc2c[nH]c3ccccc23)cc1 (stereo unspecified) | ? | -5.6% | i | ? | i | -5.8%
Cc1csc(NC(=O)[C@@H](NC(=O)c2ccccc2)C(C)C)n1 | 8.2µM* | 20.7% | i | ? | i | 22.4%
